Test results published in PubChem BioAssay (NCI).
About 79,000 compounds went through this panel and 15% of them were active in at least one assay; those are over-represented in the sample as a whole. Active and inactive are the calls of the source. Rule as the data show it: active = growth inhibition above about 70%; inactive = the rest.

How the values were obtained:
[1] = NCI Yeast Anticancer Drug Screen. Data for the rad52 strain (AID 147);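 also: 0% = growth of vehicle-treated control cultures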; details: S. cerevisiae rad52 mutant growth inhibition, active compounds read high
How it was run: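 Inhibition of yeast growth, referenced to vehicle controls, was the measured output for a strain with defective DNA damage repair.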

[2] = NCI Yeast Anticancer Drug Screen. Data for the wt1 strain (AID 149);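 also: 0% = growth of vehicle-treated wt1 cultures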; details: S. cerevisiae wt1 strain (SPY 50644) growth inhibition, active compounds read high
How it was run: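 Each compound is tested on wt1 yeast and the loss of growth versus vehicle gives the inhibition value.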

[3] = NCI Yeast Anticancer Drug Screen. Data for the rad50EPP+ strain (AID 151);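 also: 0% = growth of vehicle-treated control cultures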; details: S. cerevisiae rad50 mutant strain, active compounds read high
How it was run: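 Genetically defined yeast (rad50EPP+, DNA damage repair alteration) is grown with compound, and inhibition of growth is expressed relative to vehicle-treated controls.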

[4] = NCI Yeast Anticancer Drug Screen. Data for the mgt1 strain (AID 153); details: S. cerevisiae mgt1 mutant growth inhibition, active compounds read high
How it was run: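 In the mgt1 strain, test compounds were added and growth inhibition was determined relative to vehicle-treated controls.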

[5] = NCI Yeast Anticancer Drug Screen. Data for the rad50 strain (AID 155);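 also: 0% = growth of vehicle-only cultures of the same strain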; details: S. cerevisiae rad50 strain growth inhibition, active compounds read high
How it was run: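 Vehicle-treated cultures provide the reference for the growth inhibition reported for compound-exposed, repair-deficient yeast.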

[6] = NCI Yeast Anticancer Drug Screen. Data for the mec2-1 strain (AID 157); details: S. cerevisiae mec2-1 strain, active compounds read high
How it was run: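 Each compound was tested on mec2-1 yeast, a strain altered in DNA damage repair or cell cycle control. Growth inhibition is reported relative to vehicle.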

[7] = NCI Yeast Anticancer Drug Screen. Data for the sgs1 mgt1 strain (AID 161);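 also: 0% = growth of cultures given vehicle only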; details: S. cerevisiae sgs1 mgt1 strain, active compounds read high
How it was run: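 Inhibition of yeast growth, normalised to vehicle-treated controls, is reported for a strain bearing genetic alterations in DNA damage repair.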

[8] = NCI Yeast Anticancer Drug Screen. Data for the CLN2oe strain (AID 163);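 also: 0% = growth of vehicle-only control cultures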; details: S. cerevisiae CLN2oe strain, active compounds read high
How it was run: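 First, the altered yeast strain was treated with each compound; second, its growth was measured; finally, inhibition was derived by comparison with vehicle controls.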

[9] = NCI Yeast Anticancer Drug Screen. Data for the bub3 strain (AID 167); details: S. cerevisiae bub3 mutant strain, active compounds read high
How it was run: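 Mutant yeast screening strain plus compound; vehicle-treated cultures serve as the 0% inhibition reference.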

[10] = NCI Yeast Anticancer Drug Screen. Data for the wt2 strain (AID 169); details: S. cerevisiae wt2 strain growth inhibition, active compounds read high
How it was run: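 The panel's yeast strains carry defined changes in DNA repair or cell cycle genes. Each strain is grown with compound, and growth loss is scored relative to vehicle.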

[11] = NCI Yeast Anticancer Drug Screen. Data for the mlh1 strain (AID 171);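 also: 0% = growth of vehicle-treated control cultures of the same strain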; details: S. cerevisiae mlh1 strain growth inhibition, active compounds read high
How it was run: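 Inhibition values reflect reduced yeast growth in the presence of compound, referenced to vehicle controls, using a strain chosen for its alteration in DNA repair or cell cycle control.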

[12] = NCI Yeast Anticancer Drug Screen. Data for the sgs1 strain (AID 173);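 also: 0% = growth of vehicle-only control cultures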; details: S. cerevisiae sgs1 mutant, active compounds read high
How it was run: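 Vehicle-treated cultures served as reference for growth inhibition of a yeast strain altered in DNA damage repair or cell cycle control after compound exposure.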

[13] = NCI Yeast Anticancer Drug Screen. Data for the mlh1 rad18 strain (AID 175); details: S. cerevisiae mlh1 rad18 strain growth inhibition, active compounds read high
How it was run: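 Inhibition values reflect reduced growth of mutant yeast versus vehicle-treated controls following compound exposure; the mutations affect DNA damage repair.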

[14] = NCI Yeast Anticancer Drug Screen. Data for the rad18 strain (AID 177); details: S. cerevisiae rad18 mutant growth inhibition, active compounds read high
How it was run: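 Steps: expose repair-mutant yeast to compound; measure growth; express as inhibition relative to vehicle control.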

[15] = NCI Yeast Anticancer Drug Screen. Data for the cln2 rad14 strain (AID 165);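 also: 0% = growth equal to vehicle treated cultures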; details: S. cerevisiae cln2 rad14 strain, active compounds read high
How it was run: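 Test compounds were added to cln2 rad14 yeast cultures; inhibition of growth was then determined by comparison with vehicle treatment.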

[16] = at 5.0 µM (retest, dose inferred, filed as 0.5)
[17] = at 50.0 µM (retest, dose inferred, filed as 5.0)

Measured: growth inhibition

CCCCCCCCCCCC1=NCCO1
active: [1]; at 100.0 µM 98% | [2]; at 100.0 µM 98% | [4]; at 100.0 µM 99% | [5]; at 100.0 µM 99% | [6]; at 100.0 µM 99% | [7]; at 50.0 µM 87.6% | [8]; at 100.0 µM 99% | [9]; at 100.0 µM 98% | [10]; at 100.0 µM 99% | [11]; at 100.0 µM 99% | [12]; at 100.0 µM 99% | [13]; [17] 71% | [14]; at 100.0 µM 98%
inactive: [1]; at 1.2 µM 3% | [1]; at 3.7 µM 3% | [1]; at 11.0 µM -1% | [1]; at 33.0 µM 18% | [2]; at 1.2 µM 1% | [2]; at 3.7 µM -1% | [2]; at 11.0 µM 2% | [2]; at 33.0 µM 15% | [3]; at 1.2 µM 4% | [3]; at 3.7 µM 5% | [3]; at 11.0 µM 16% | [3]; at 33.0 µM 27% | [3]; at 100.0 µM 53% | [4]; at 1.2 µM -5% | [4]; at 3.7 µM 3% | [4]; at 11.0 µM 0% | [4]; at 33.0 µM 27% | [5]; at 1.2 µM 9% | [5]; at 3.7 µM 18% | [5]; [16] -11% | [5]; at 11.0 µM 14% | [5]; at 33.0 µM 29% | [5]; [17] 8% | [5]; at 50.0 µM 25.1% | [6]; at 1.2 µM -6% | [6]; at 3.7 µM -4% | [6]; [16] -12% | [6]; at 11.0 µM -13% | [6]; at 33.0 µM 18% | [6]; [17] -21% | [6]; at 50.0 µM 46.3% | [7]; [16] -12% | [7]; [17] 47% | [8]; at 1.2 µM -3% | [8]; at 3.7 µM -1% | [8]; at 11.0 µM 4% | [8]; at 33.0 µM 19% | [9]; at 1.2 µM -19% | [9]; at 3.7 µM -27% | [9]; [16] -34% | [9]; at 11.0 µM -1% | [9]; at 33.0 µM 8% | [9]; [17] 31% | [9]; at 50.0 µM 24.5% | [10]; at 1.2 µM -1% | [10]; at 3.7 µM 0% | [10]; at 11.0 µM 2% | [10]; at 33.0 µM 61% | [11]; at 1.2 µM -5% | [11]; at 3.7 µM -3% | [11]; at 11.0 µM -10% | [11]; at 33.0 µM 16% | [12]; at 1.2 µM 1% | [12]; at 3.7 µM -1% | [12]; at 11.0 µM 6% | [12]; at 33.0 µM 63% | [13]; [16] -16% | [13]; at 50.0 µM 41% | [14]; at 1.2 µM 4% | [14]; at 3.7 µM 8% | [14]; at 11.0 µM 5% | [14]; at 33.0 µM 10%

Cc1cc(C)nc(NS(=O)(=O)c2ccc(Nc3c4ccccc4nc4c(C(=O)NCCO)cccc34)cc2)n1
inactive: [1]; at 1.2 µM -2% | [1]; at 3.7 µM -1% | [1]; at 11.0 µM 2% | [1]; at 33.0 µM 21% | [1]; at 100.0 µM 59% | [2]; at 1.2 µM -1% | [2]; at 3.7 µM -2% | [2]; at 11.0 µM -2% | [2]; at 33.0 µM -35% | [2]; at 100.0 µM -9% | [3]; at 1.2 µM -3% | [3]; at 3.7 µM 0% | [3]; at 11.0 µM 1% | [3]; at 33.0 µM 3% | [3]; at 100.0 µM -14% | [4]; at 1.2 µM 0% | [4]; at 3.7 µM -1% | [4]; at 11.0 µM -2% | [4]; at 33.0 µM -1% | [4]; at 100.0 µM 32% | [5]; at 1.2 µM -1% | [5]; at 3.7 µM 1% | [5]; [16] -17% | [5]; at 11.0 µM 6% | [5]; at 33.0 µM 25% | [5]; at 50.0 µM 39.2% | [5]; at 100.0 µM 68% | [6]; at 1.2 µM -1% | [6]; at 3.7 µM -1% | [6]; [16] -13% | [6]; at 11.0 µM 1% | [6]; at 33.0 µM 3% | [6]; [17] 6% | [6]; at 50.0 µM 3.4% | [6]; at 100.0 µM 24% | [7]; [16] -9% | [7]; [17] 56% | [7]; at 50.0 µM -10.7% | [8]; at 1.2 µM 0% | [8]; at 3.7 µM -3% | [8]; at 11.0 µM -3% | [8]; at 33.0 µM -2% | [8]; at 100.0 µM 10% | [15]; [16] 16% | [15]; [17] 6% | [9]; at 1.2 µM 0% | [9]; at 3.7 µM 0% | [9]; [16] -17% | [9]; at 11.0 µM 2% | [9]; at 33.0 µM 0% | [9]; [17] 2% | [9]; at 50.0 µM 0% | [9]; at 100.0 µM 16% | [10]; at 1.2 µM -1% | [10]; at 3.7 µM -2% | [10]; at 11.0 µM -2% | [10]; at 33.0 µM -2% | [10]; at 100.0 µM 27% | [11]; at 1.2 µM -3% | [11]; at 3.7 µM -2% | [11]; at 11.0 µM 0% | [11]; at 33.0 µM -1% | [11]; at 100.0 µM 30% | [12]; at 1.2 µM -3% | [12]; at 3.7 µM -1% | [12]; at 11.0 µM 1% | [12]; at 33.0 µM 2% | [12]; at 100.0 µM 30% | [13]; [16] -8% | [13]; [17] 44% | [13]; at 50.0 µM 65.3% | [14]; at 1.2 µM -4% | [14]; at 3.7 µM -1% | [14]; at 11.0 µM 0% | [14]; at 33.0 µM 7% | [14]; at 100.0 µM 30%
active: [5]; [17] 91% | [15]; at 50.0 µM 81.2%
